The record followed here is PubChem BioAssay.

Test [1] has as its system Human papillomavirus type 1a protein E7 (residues 44-93). In words: small molecules binding HPV E7 44-93 – biochemical, small-molecule microarray, residues 44-93, 635 nm fluorescence, primary screen (AID 1108).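 Note: E7 fragment applied at 1 µg/mL in TBST for 1 h at 4 C; score combines spot fluorescence with its signal to noise ratio.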 The settings on record: fluorescence 635 nm, higher = more signal.
The nature of test [2]: hepatitis C replication reporter changes, two-sided – Huh7 cells, luciferase reporter, HCV replication inhibitor project, primary screen (AID 1109).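 Note: huh7 hepatoma cells harbouring a luciferase neomycin HCV replicon reporter; luciferase luminescence as measure of HCV replicon replication; test concentration not given here.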 The following applies: Huh7 HCV replicon luciferase reporter, 48 h; higher = more signal.
The target of test [3] is Left-right determination factor 2 (Homo sapiens) (UniProt O00292). In words: small molecules binding LEFTY2 protein – biochemical, small-molecule microarray, 635 nm fluorescence scan, primary screen (AID 1110). The settings on record: higher = more signal.
Test [4] addresses Calmodulin-1 (Homo sapiens) (UniProt P0DP23). The test can be described thus: small molecules binding calmodulin-1 with EGTA – biochemical, small-molecule microarray, Cy5-labelled CALM1, profiling panel (AID 1111).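 Note: labelled calmodulin applied in Tris saline Tween buffer holding calcium plus EGTA and DTT.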 The settings on record: Cy5-CALM1 binding fluorescence, higher = more signal.
For test [5] the target is unchanged. In words: small molecules binding Ca-loaded calmodulin-1 – biochemical, small-molecule microarray, Cy5-labelled CALM1, plus calcium, artefact control for SMM control-protein annotation, profiling panel (AID 1112).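 Note: score merges spot fluorescence with signal to noise from triplicate slides.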 The following applies: Cy5-CALM1 binding fluorescence, higher = more signal.
Test [6] is described as follows: probe aWnt5a binding to arrayed compounds – biochemical, biotinylated probe, 635/667 nm fluorescence, primary screen (AID 1113).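 Note: score merges 667 nm fluorescence intensity with signal-to-noise per printed feature.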 The settings on record: small-molecule microarray, higher = more signal.
Test [7] is described as follows: probe aShh binding to arrayed compounds – biochemical, biotinylated probe, 635/667 nm fluorescence, primary screen (AID 1114).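 Note: probe is biotin-labelled aShh protein from a stem cell growth factor screen; measures binding of labelled protein to compounds printed on the slide; score merges feature fluorescence at 667 nm with signal-to-noise.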 The following applies: small-molecule microarray, higher = more signal.
The nature of test [8]: probe aNog binding to arrayed compounds – biochemical, biotinylated probe, 635/667 nm fluorescence, primary screen (AID 1115).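 Note: probe is biotinylated aNog protein used at 0.15 µg/mL for 1 h at 4 C; z-score combines 667 nm fluorescence of each spot with its signal to noise.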 The settings on record: small-molecule microarray, higher = more signal.
Test [9] concerns the target Torsin-1A-interacting protein 1 (Homo sapiens) (UniProt Q5JTV8). In words: compound microarray binding of lysate hLAP1 – cell lysate, small-molecule microarray, COS7 lysate, 635/667 nm fluorescence, primary screen (AID 1116). The settings on record: 635 nm fluorescence, higher = more signal.
Test [10] deals with Alpha-bungarotoxin (Bungarus multicinctus) (UniProt P60615). The test can be described thus: compounds binding labelled alpha-BTX control protein – biochemical, small-molecule microarray, Alexa647 label, 635/667 nm fluorescence, artefact control for SMM control protein annotation, profiling panel (AID 1117). The following applies: alpha-BTX-A647 binding fluorescence, higher = more signal.

A further test concerns the target Albumin (Bos taurus) (UniProt P02769). In words: compounds binding labelled BSA control protein – biochemical, small-molecule microarray, Alexa647 label, 635/667 nm fluorescence, artefact control for SMM control protein annotation, profiling panel (AID 1118).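 Note: score merges 667 nm emission intensity and signal-to-noise per printed compound spot.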 The settings on record: BSA-A647 binding, fluorescence 635 nm, higher = more signal.
Test [11] is described as follows: probe aXIP binding to arrayed compounds – biochemical, NeuroSMM set, 635/667 nm fluorescence, primary screen (AID 1119).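 Note: probe is the protein aXip251-270 applied at 1 µg/mL to compound-printed slides; binding of probe to printed compounds measured as 667 nm fluorescence plus signal to noise.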 The settings on record: small-molecule microarray, higher = more signal, called active from +8 up or from −8 down.
A short description of test [12]: probe aNOTCH3 binding on compound microarray – biochemical, small-molecule microarray, 635/667 nm fluorescence, primary screen (AID 1120).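 Note: probe is a biotin-tagged antibody raised against NOTCH3 rather than NOTCH3 protein; score merges spot fluorescence near 667 nm with spot signal to noise.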 The settings on record: higher = more signal.
The nature of test [13]: probe aNOTCH2 binding on compound microarray – biochemical, small-molecule microarray, 635/667 nm fluorescence, primary screen (AID 1121).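 Note: score merges feature fluorescence read at 667 nm with its signal to noise.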 The following applies: higher = more signal.
In test [14] the target is Carbonic anhydrase 2 (Homo sapiens) (UniProt P00918). The test can be described thus: compounds binding carbonic anhydrase 2 – biochemical, small-molecule microarray, Alexa647-labelled CAII, profiling panel (AID 1122). The settings on record: CAII-A647 binding fluorescence, higher = more signal.
A short description of test [15]: COS7 lysate on small-molecule microarray, probe aHis, 635 nm (AID 1123).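 Note: z-score combines 667nm fluorescence intensity with signal-to-noise per printed compound spot.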 The following applies: COS7 cell lysate, fluorescence, higher = more signal.
A short description of test [16]: probe aLAP1 signal on lysate-treated microarray – cell lysate, small-molecule microarray, COS7 lysate, primary screen (AID 1124).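 Note: lysate comes from COS7 cells expressing LAP1 and is applied at 0.3 µg/mL; score merges spot fluorescence near 667 nm with signal-to-noise over triplicate slides.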 The settings on record: probe aLAP1, fluorescence, higher = more signal.
In the next test the test system is Sam68 (KHDRBS1). In words: compounds binding KHDRBS1 protein – biochemical, small-molecule microarray, 635 nm fluorescence, primary screen (AID 1125).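 Note: score merges 667 nm channel intensity with signal to noise over triplicate slides.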 The following applies: higher = more signal.
Test [17] relates to Chordin-like protein 2 (CHRDL2). In words: compounds binding chordin-like 2 – biochemical, small-molecule microarray, 635 nm fluorescence, primary screen (AID 1126).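 Note: printed compound slides probed with Chrdl2 protein at 4 µg/mL for 1 h at 4 C; score merges 667 nm emission intensity with signal to noise over three replicate slides.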 The settings on record: fluorescence 635 nm, higher = more signal.
Test [18] concerns the target Concanavalin-A (Canavalia ensiformis) (UniProt P02866). In words: compounds binding concanavalin A lectin – biochemical, small-molecule microarray, Alexa647 label, 635 nm, artefact control for SMM control protein annotation, primary screen (AID 1127).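 Note: z combines 667 nm emission intensity with signal-to-noise across three replicate slides.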 The following applies: ConA-A647 binding fluorescence, higher = more signal.

Calls of active or inactive are those of the source.

Sequence of Left-right determination factor 2 (Homo sapiens) (O00292 whole entry, looked up): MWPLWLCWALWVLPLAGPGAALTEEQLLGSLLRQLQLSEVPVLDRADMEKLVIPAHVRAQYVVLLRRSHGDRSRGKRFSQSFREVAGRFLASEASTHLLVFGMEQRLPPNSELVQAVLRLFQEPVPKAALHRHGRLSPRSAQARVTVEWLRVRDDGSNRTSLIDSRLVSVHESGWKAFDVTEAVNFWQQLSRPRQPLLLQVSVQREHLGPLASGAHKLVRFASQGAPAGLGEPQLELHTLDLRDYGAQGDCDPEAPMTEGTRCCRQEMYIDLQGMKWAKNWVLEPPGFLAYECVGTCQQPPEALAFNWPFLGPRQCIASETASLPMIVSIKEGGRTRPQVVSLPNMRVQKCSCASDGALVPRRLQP
Sequence of Alpha-bungarotoxin (Bungarus multicinctus) (P60615 whole entry, looked up): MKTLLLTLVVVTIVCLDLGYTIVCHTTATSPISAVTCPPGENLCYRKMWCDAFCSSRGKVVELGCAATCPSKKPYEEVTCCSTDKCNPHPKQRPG
Sequence of Albumin (Bos taurus) (P02769 whole entry, looked up): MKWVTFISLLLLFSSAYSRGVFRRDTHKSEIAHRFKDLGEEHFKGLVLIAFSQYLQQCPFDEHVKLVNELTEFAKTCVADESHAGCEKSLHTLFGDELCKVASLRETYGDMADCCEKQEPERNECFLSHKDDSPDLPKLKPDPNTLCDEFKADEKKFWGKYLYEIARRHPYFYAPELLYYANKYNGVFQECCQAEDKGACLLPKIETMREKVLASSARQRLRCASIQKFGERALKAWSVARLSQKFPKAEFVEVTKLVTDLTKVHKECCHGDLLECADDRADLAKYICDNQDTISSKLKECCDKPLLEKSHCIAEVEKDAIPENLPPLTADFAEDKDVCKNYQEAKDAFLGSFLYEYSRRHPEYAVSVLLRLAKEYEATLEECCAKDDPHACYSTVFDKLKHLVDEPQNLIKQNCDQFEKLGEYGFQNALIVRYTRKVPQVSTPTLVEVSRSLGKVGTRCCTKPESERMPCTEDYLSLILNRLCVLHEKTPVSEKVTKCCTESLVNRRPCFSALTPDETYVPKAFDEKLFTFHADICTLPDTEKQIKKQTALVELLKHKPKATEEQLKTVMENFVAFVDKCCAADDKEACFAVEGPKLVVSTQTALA
Sequence of Concanavalin-A (Canavalia ensiformis) (P02866 whole entry, looked up): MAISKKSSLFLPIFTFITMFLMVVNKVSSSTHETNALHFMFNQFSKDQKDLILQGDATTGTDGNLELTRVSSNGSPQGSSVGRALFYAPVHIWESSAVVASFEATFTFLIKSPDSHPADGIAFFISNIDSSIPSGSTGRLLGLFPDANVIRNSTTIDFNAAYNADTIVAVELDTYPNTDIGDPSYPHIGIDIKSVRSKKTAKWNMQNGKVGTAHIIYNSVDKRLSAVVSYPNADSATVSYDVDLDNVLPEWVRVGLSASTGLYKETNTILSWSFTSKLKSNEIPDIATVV
Sequence of Torsin-1A-interacting protein 1 (Homo sapiens) (Q5JTV8 whole entry, looked up): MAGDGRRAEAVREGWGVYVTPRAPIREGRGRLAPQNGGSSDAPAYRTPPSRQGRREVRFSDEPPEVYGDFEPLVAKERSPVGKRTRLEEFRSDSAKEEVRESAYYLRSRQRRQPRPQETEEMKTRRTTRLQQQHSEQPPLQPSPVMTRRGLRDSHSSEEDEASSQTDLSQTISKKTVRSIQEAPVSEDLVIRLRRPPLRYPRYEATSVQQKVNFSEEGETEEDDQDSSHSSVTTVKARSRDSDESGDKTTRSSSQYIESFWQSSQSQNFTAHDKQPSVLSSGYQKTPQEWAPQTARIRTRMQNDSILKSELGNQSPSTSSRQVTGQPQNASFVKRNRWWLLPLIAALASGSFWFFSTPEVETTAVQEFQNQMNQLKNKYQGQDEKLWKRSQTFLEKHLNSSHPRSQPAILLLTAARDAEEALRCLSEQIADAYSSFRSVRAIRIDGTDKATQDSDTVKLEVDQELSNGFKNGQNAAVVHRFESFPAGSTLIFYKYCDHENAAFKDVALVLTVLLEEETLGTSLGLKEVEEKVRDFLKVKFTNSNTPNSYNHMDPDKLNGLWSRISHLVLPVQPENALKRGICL

In the case of `O=C1C2C=CC(C(O)C=Cc3ccc([N+](=O)[O-])cc3)N(Nc3ccccc3F)C2C(=O)N1c1ccccc1` (stereo not given), the composite z-score in [1] worked out at 1.47; in test [3], 0.458; in test [4], 1.27; in [5], 0.362; in test [6] it was 0.0037; in [7] it was 0.166. Further, the composite z-score in test [8] was 0.581; in test [9] it was 1.18; in test [10] it was 1.12; with Albumin (Bos taurus) it was 0.868; in test [12], 0.127; in test [13], -0.147. The composite z-score in [14] was 0.651; in test [15] it was 2.31; in test [16], 0.885; in the test on Sam68 (KHDRBS1), 1.3; in test [17], 0.0612; in test [18] it was 1.15. In addition, in [2], the z-score is -0.969. The composite Z-score in test [11] was 0.139 (inactive).
For `CCCCC(=C=CC[C@H](O)c1cccc(OCCO)c1)C[C@H](O)c1ccccn1`, the composite z-score in test [1] is -0.146; in [3], 0.258; in [4], 0.481; in test [5] it was -0.784; in [6], -0.0239; in [7] it was -0.13. Also, the composite z-score in test [8] is -0.23; in [9] it was 0.0971; in [10], -0.0891; in the test with Albumin (Bos taurus), 0.424; in test [12] it was -0.0014; in test [13], -0.153. In addition, the composite z-score in test [14] was 0.693; in test [15], -0.0434; in [16], -0.165; in the test with Sam68 (KHDRBS1), -0.15; in test [17] it was 0.23; in test [18] it was 0.503. Also, the z-score in test [2] is -1.05. Also, the composite Z-score in test [11] is 0.152 (inactive).
With `C=C(CCCC)C(=O)CC[C@@H](OC(C)=O)c1ccc(CO)o1`, the composite z-score is 0.0497 in test [1]; 0.523 in test [3]; -0.854 in test [4]; -1.12 in test [5]; -0.18 in [6]; -0.206 in test [7]. Further, the composite z-score in [8] is 0.0417; in [9], 2.04; in test [10], -0.217; in the test with Albumin (Bos taurus) it was -0.855; in test [12] it was -0.0581; in [13] it was -0.108. Moreover, the composite z-score is 0.645 in [14]; 0.423 in [15]; -0.0353 in test [16]; 0.628 in the test on Sam68 (KHDRBS1); 0.869 in [17]; 0.0313 in test [18]. For the same compound, the z-score in test [2] was -1.21. In addition, the composite Z-score in test [11] is -0.666 (inactive).
Regarding `COC(=O)[C@@]1(Cc2ccccc2)[C@H]2c3cc(C(=O)N4CCCC4)n(Cc4ccc(O)c(OC)c4)c3C[C@H]2CN1C(=O)c1ccccc1`, the composite z-score in test [1] is 1.35; in test [3], -0.943; in test [4], 0.556; in [5], 0.0466; in test [6] it was 0.288; in [7] it was 1.14. For the same compound, the composite z-score in test [8] is 1.11; in test [9] it was 0.53; in test [10], -0.142; in the test with Albumin (Bos taurus), 0.638; in test [12], 0.63; in test [13], 0.302. The composite z-score in test [14] is 0.83; in test [15] it was 2.37; in test [16] it was 0.0364; in the test on Sam68 (KHDRBS1), 0.008; in test [17] it was -1.62; in test [18], 0.284. Further, the z-score in test [2] was -1.7. Further, the composite Z-score in test [11] was -0.0662 (inactive).
Regarding `COc1ccc(-c2cc3c(c(Cc4ccccc4)n2)[Si](C(C)C)(C(C)C)OC3)cn1`, the composite z-score was -0.864 in test [1]; -0.0979 in test [3]; -0.646 in [4]; 0.0817 in [5]; -0.13 in test [6]; -0.0849 in test [7]. Moreover, the composite z-score in [8] was -0.0855; in test [9], -0.0516; in [10], -0.26; with Albumin (Bos taurus) it was -0.832; in test [12] it was 0.0596; in test [13] it was -0.155. The composite z-score in test [14] is -0.272; in test [15] it was -0.0385; in test [16], -0.124; in the test with Sam68 (KHDRBS1), -0.0817; in test [17], 0.21; in test [18] it was -0.739. In addition, the z-score in test [2] is -0.421. For the same compound, the composite Z-score in [11] is 0.168 (inactive).
For `[N-]=[N+]=Nc1ccccc1C[C@@]1(C(=O)N2CCCCC2)N=C(c2ccc(OCCCO)cc2)O[C@@H]1c1ccccc1`, the composite z-score was -0.108 in test [1]; 0.0334 in test [3]; 1.83 in test [4]; 0.914 in test [5]; -0.0459 in test [6]; -0.0904 in test [7]. The composite z-score in [8] stood at 1.79; in test [9], 1.52; in [10], 1.07; with Albumin (Bos taurus), 0.782; in test [12] it was 0.107; in test [13], 0.111. For the same compound, the composite z-score was 0.398 in test [14]; 2.37 in test [15]; 0.677 in test [16]; 1.22 in the test on Sam68 (KHDRBS1); -0.687 in test [17]; 1.12 in test [18]. Besides, the z-score in test [2] is -1.2. The composite Z-score in test [11] was 0.219 (inactive).
